# Test results from the supplement of paper PMC12669032.
# Values without a mark were called inactive.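 The calls were made as follows: active = AUC reduced over 20% with Padj below 0.05 in at least 2 of 3 replicates; inactive = otherwise.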
# Legend:
# Assay in all cases: growth AUC relative to DMSO control (median of replicates) (fraction); higher = more growth (less inhibition), active = hit call of the paper
# Conditions in all cases: 20 µM; 24 h
# Akkermansia muciniphila = system: Akkermansia muciniphila
# Procedure, shortened: (§1)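 Hourly OD600 readings over 24 h tracked anaerobic gut bacterial monocultures grown at 37 °C in mGAM from OD600 0.05 with 20 µM compound (1% DMSO). After the minimum OD was set to 0, area under the growth curve was normalised to the plate median of solvent-only wells, or to row and column medians on the industrial chemical plate. Values are medians of three biological replicates grown on separate days.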
# Bacteroides caccae = system: Bacteroides caccae
# Procedure, shortened: as §1
# Bacteroides clarus = system: Bacteroides clarus
# Procedure, shortened: as §1
# Bacteroides dorei = system: Bacteroides dorei
# Procedure, shortened: as §1
# Bacteroides stercoris = system: Bacteroides stercoris
# Procedure, shortened: as §1
# [1] = system: Bacteroides thetaiotaomicron
# Procedure, shortened: as §1
# Bacteroides uniformis = system: Bacteroides uniformis
# Procedure, shortened: as §1
# [2] = system: Bifidobacterium longum subsp. longum
# Procedure, shortened: as §1
# Clostridium difficile = system: Clostridium difficile
# Procedure, shortened: as §1
# Collinsella aerofaciens = system: Collinsella aerofaciens
# Procedure, shortened: as §1
# Coprococcus comes = system: Coprococcus comes
# Procedure, shortened: as §1
# Escherichia coli ED1a = system: Escherichia coli ED1a
# Procedure, shortened: as §1
# Escherichia coli IAI1 = system: Escherichia coli IAI1
# Procedure, shortened: as §1
# Eubacterium rectale = system: Eubacterium rectale
# Procedure, shortened: as §1
# [3] = system: Fusobacterium nucleatum subsp. animalis
# Procedure, shortened: as §1
# Lactobacillus gasseri = system: Lactobacillus gasseri
# Procedure, shortened: as §1
# Lactobacillus paracasei = system: Lactobacillus paracasei
# Procedure, shortened: as §1
# Odoribacter splanchnicus = system: Odoribacter splanchnicus
# Procedure, shortened: as §1
# [4] = system: Parabacteroides distasonis
# Procedure, shortened: as §1
# Parabacteroides merdae = system: Parabacteroides merdae
# Procedure, shortened: as §1
Compound,growth AUC (Akkermansia muciniphila),growth AUC (Bacteroides caccae),growth AUC (Bacteroides clarus),growth AUC (Bacteroides dorei),growth AUC (Bacteroides stercoris),growth AUC [1],growth AUC (Bacteroides uniformis),growth AUC [2],growth AUC (Clostridium difficile),growth AUC (Collinsella aerofaciens),growth AUC (Coprococcus comes),growth AUC (Escherichia coli ED1a),growth AUC (Escherichia coli IAI1),growth AUC (Eubacterium rectale),growth AUC [3],growth AUC (Lactobacillus gasseri),growth AUC (Lactobacillus paracasei),growth AUC (Odoribacter splanchnicus),growth AUC [4],growth AUC (Parabacteroides merdae)
CCNc1nc(NC(C)C(C)C)nc(SC)n1 (stereo not given),0.961,1.01,0.962,1,1.04,0.915,0.972,0.965,1,1.05,0.977,0.979,0.991,0.89,0.997,1.06,0.81,0.954,1.04,0.992
N#Cc1cc(Br)c(O)c(Br)c1,1.11,0.896,0.951,0.924,0.875,0.997,0.988,1.05,0.98,0.968,0.996,0.907,0.773 (active),1.28,0.864,0.903,0.988,1.1,0.915,0.94
CCSCc1ccccc1OC(=O)NC,0.874,1.01,0.972,0.995,0.992,0.967,0.973,0.967,0.972,1,0.959,0.971,0.98,0.933,0.973,1.13,1.01,1.03,1.06,1.01
Clc1cc(Cl)nc(-c2ccccc2)n1,1.12,0.877,0.99,0.995,1,0.971,0.956,1.09,0.956,0.927,1.02,1.01,0.997,1.06,1.08,0.883,1,1.02,0.991,0.965
COP(=S)(OC)Oc1ccc(S(C)(=O)=O)c(C)c1,0.98,0.994,1,0.974,1.04,0.994,0.964,0.831,0.985,1.01,1.03,0.991,0.985,1,1.1,0.901,1.01,1.03,0.987,0.993
ClC1C(Cl)C(Cl)C(Cl)C(Cl)C1Cl (mixture of isomers),0.921,0.981,0.932,1.01,0.826,0.986,0.916,0.921,0.982,1,1.03,1.01,0.981,0.936,0.966,1.08,1,0.935,1.04,0.949
CCS(=O)(=O)c1nc2ccccn2c1S(=O)(=O)NC(=O)Nc1nc(OC)cc(OC)n1,1.1,1.02,1.02,0.993,1,0.995,0.989,0.928,1.01,0.983,1.04,0.99,1.01,0.999,0.977,0.88,1.01,1.05,1.02,1.02
Oc1ccc(Cl)c(Cl)c1Cl,0.923,0.922,0.975,1.02,1.15,1,0.96,0.969,0.998,0.993,1.02,1.01,0.971,1.06,1.09,1.12,1.01,0.978,0.971,1.06
CCOP(=S)(OCC)SCS(=O)(=O)C(C)(C)C,0.89,1.02,0.944,0.994,0.976,1.01,1.01,0.966,0.98,1.02,0.991,1.01,0.966,1.08,0.964,1.02,1.03,0.979,1.02,0.986
CO/N=C(/C(=O)OC)c1ccccc1COc1ccccc1C,0.899,0.979,0.957,0.964,0.993,0.907,0.955,0.874,1.02,0.991,0.996,0.955,0.993,0.939,1.02,1.01,0.881,0.92,0.944,0.927
Cc1cc(Cl)ccc1OCC(=O)O.O.[Na],1.25,0.981,1.01,0.921,1.02,1.05,0.993,1.05,1.02,0.98,1,1.01,1,1.15,1.07,0.864,0.994,1.03,0.95,1.04
CNC(=O)N(C)c1nc2ccccc2s1,0.902,1.02,0.991,1,0.998,0.999,0.991,0.936,0.978,0.995,0.992,0.999,0.991,0.958,0.971,0.994,0.949,0.988,0.972,1.02
